From PubChem BioAssay
U2OS ROS induce = ROS inducers in U2OS cancer cells, primary screen, cell-based, H2DCF-DA fluorescence; 2% of 46,000 active; ROS induction (% of piperlongumine), % at 10 µM; AID 624156, 2012; U2OS ROS induction; in the data active = ROS induction above about 79%, passing the limit was not always enough;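 also: 0% = DMSO vehicle median and 100% = reference compound median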
* hit, by the source's call. This is one part of a sample in which hits are shown more often than they occur.

SMILES	U2OS ROS induce
O=C1c2ccccc2NC(c2ccccc2)N1NS(=O)(=O)c1ccccc1 (stereo not given)	-8.6
CCN1/C(=C/C2=CC(=O)CC(C)(C)C2)Sc2ccccc21	163.6*
C[C@H]1CN([C@@H](C)CO)C(=O)Cc2cc(NS(=O)(=O)c3ccc(F)cc3)ccc2O[C@@H]1CN(C)Cc1ccc2c(c1)OCO2	23.0
CC(=O)N1/C(=C/c2ccc(N(C)C)cc2)C(=O)c2ccccc21	150.9*
Cc1cc(/C=C2/C(=N)N3C=CSC3=NC2=O)c(C)n1-c1ccccc1	219.8*
CCCCn1c(CCNC(=O)c2ccco2)nc2ccccc21	80.9*
COc1ccc(CN(C)C[C@H]2Oc3ccc(NC(=O)CCN4CCOCC4)cc3CC(=O)N([C@@H](C)CO)C[C@@H]2C)cc1	14.3
Cn1c(CNC(=O)c2cccs2)nnc1SCc1ccccc1	15.0
CCN1/C(=C\C(=S)Nc2ccccc2)Sc2ccccc21	65.9
C[C@H](CO)N1C[C@H](C)[C@H](CN(C)C(=O)Nc2ccc(C(F)(F)F)cc2)Oc2ccc(NC(=O)Nc3cccc4ccccc34)cc2C1=O	29.4
COc1ccc([Si](C)(C)[C@@H]2[C@@H](CCO)O[C@]3(C(=O)N(Cc4ccccc4)c4ccc(N5CCOC5=O)cc43)[C@H]2C)cc1	14.9
CCc1ccc2c(c1)=C(c1[nH]c(=S)[nH]c1O)C(=O)N=2	124.3*
CCc1ccc2c(c1)=C(c1sc(Nc3cccc(Cl)c3C)nc1O)C(=O)N=2	11.9
Cc1nnc(SCc2cc(=O)[nH]c(Nc3nc(C)c4ccccc4n3)n2)s1	-0.6
c1ccc2cc(OCCN3CCOCC3)ccc2c1	9.1
Cc1ccc(N(CC(N)=O)S(C)(=O)=O)c(C)c1	-5.9
CCC(Sc1nnnn1-c1ccccc1)C(=O)Nc1sc2c(c1C#N)CCCC2 (stereo not given)	95.3*
C[C@@H]1CCCCO[C@@H](CN(C)S(=O)(=O)c2ccc(F)cc2)[C@@H](C)CN([C@H](C)CO)C(=O)c2cc(NC(=O)Nc3ccc(F)cc3)ccc2O1	6.8
Cc1ccc2ccc(C(Nc3ccccn3)c3c(F)cccc3Cl)c(O)c2n1 (stereo not given)	-1.7
C[C@@H]1CN([C@H](C)CO)C(=O)c2cccc(NC(=O)CCCCCC(=O)Nc3ccccc3N)c2O[C@@H]1CN(C)Cc1ccc(C(F)(F)F)cc1	57.1
C[C@H](CO)N1C[C@H](C)[C@@H](CN(C)Cc2ccc(Cl)c(Cl)c2)Oc2c(NC(=O)c3ccc(-c4nccs4)cc3)cccc2C1=O	96.6*
O=C(NC1CCCCCC1)C1CC1	-19.1
CC/C=C\C=C1\C(=O)C=CC1CCCCCCCC(=O)O (stereo not given)	87.3*
CCc1ccc(N(CC)C(=O)c2cn(CC)c(=O)c3cc(OC)c(OC)cc23)cc1	-6.5
CC(=O)Oc1ccc2cc(-c3nc4c(s3)CCc3ccccc3-4)c(=O)oc2c1	128.5*
SMILES	U2OS ROS induce
COc1cc(O)c2c(c1)O[C@H](c1ccc(O)c(O)c1)[C@@H](OC(C)=O)C2=O	38.1
COc1ccc([Si](C)(C)[C@@H]2[C@@H](CCO)O[C@]3(C(=O)N(Cc4cccc(N5CCOC5=O)c4)c4ccccc43)[C@H]2C)cc1	100.9*
CC(C)(C)C1CCc2c(sc(NC(=O)CSc3nnnn3-c3ccccc3)c2C#N)C1 (stereo not given)	-4.8
CCn1c(SCC(=O)Nc2ccc(Cl)c(Cl)c2)nnc1-c1cccnc1	39.6
C=CCc1c(C)[nH]c(=S)[nH]c1=O	72.3
COc1ccc(C(=O)N(Cc2nc(-c3ccc(Cl)cc3)no2)C(C)C)cc1OC	42.0
CCn1c(SCC(=O)c2ccc(OC)cc2)nnc1-c1cc2cc(Br)ccc2o1	-9.3
Cc1ccc(Cl)cc1N(CC(=O)Nc1ccc(C(N)=O)cc1)S(C)(=O)=O	5.0
Cc1ccc([N+](=O)[O-])cc1NC(=O)CN(C)S(=O)(=O)c1ccc(Cl)cc1	6.2
C[C@H]1CN([C@@H](C)CO)C(=O)c2cc(NC(=O)Nc3cccc4ccccc34)ccc2O[C@@H]1CN(C)C(=O)Nc1ccc(C(F)(F)F)cc1	79.8*
CC1=NOC(=O)/C1=C/c1ccc(N(C)C)cc1	-5.4
C[C@H]1CN([C@@H](C)CO)C(=O)Cc2cc(N(C)C)ccc2O[C@H]1CN(C)Cc1ccc(Oc2ccccc2)cc1	17.5
COc1ccc([Si](C)(C)[C@H]2[C@H](CCO)O[C@@]3(C(=O)N(Cc4ccc(NC(C)=O)cc4)c4ccccc43)[C@@H]2C)cc1	36.0
Cc1cc(C(=O)Nc2cccc3c2O[C@@H](CN(C)Cc2ccc(Oc4ccccc4)cc2)[C@H](C)CN([C@@H](C)CO)C3=O)n(C)n1	116.8*
c1coc(CCC2=NCCn3cccc32)c1	-10.9
C[C@@H]1CN([C@H](C)CO)C(=O)Cc2cc(NC(=O)NC3CCCCC3)ccc2O[C@@H]1CN(C)Cc1ccc(-c2ccccc2)cc1	97.9*
CCOC(=O)c1c(NC(=O)CC2NCCNC2=O)sc2c1CCCC2 (stereo not given)	-3.8
C[C@@H]1CCCCO[C@@H](CN(C)S(=O)(=O)c2ccc(F)cc2)[C@@H](C)CN([C@H](C)CO)C(=O)c2cc(NS(=O)(=O)c3ccc(F)cc3)ccc2O1	69.4
C[C@H](CO)N1C[C@H](C)[C@H](CN(C)Cc2ccccc2)Oc2ccc(NC(=O)NC3CCCCC3)cc2CC1=O	-1.2
C[C@@H]1CN([C@@H](C)CO)C(=O)c2cc(NC(=O)NC3CCCCC3)ccc2O[C@H]1CN(C)Cc1ccc(Oc2ccccc2)cc1	50.0
C[C@@H]1CN([C@H](C)CO)C(=O)Cc2cc(N(C)C)ccc2O[C@@H]1CN(C)Cc1ccc(Oc2ccccc2)cc1	14.0
O=C(CCCCc1ccc(O)cc1)CCc1ccc(O)cc1	-8.3
O=C(Nc1ccccc1)c1ccc(S(=O)(=O)c2cccc(S(=O)(=O)N3CCOCC3)c2)cc1	11.5
Cc1cccc(C)c1NC(=O)COc1ccc2cc(-c3ccccc3)c(=O)oc2c1	-12.1
CC1(C)S[C@@H]2[C@H](NC(=O)[C@H](NC(=O)N3CCNC3=O)c3ccccc3)C(=O)N2[C@H]1C(=O)O	-4.3
SMILES	U2OS ROS induce
CCc1ccc(NC(=O)C(CC)Sc2nc3ccsc3c(=O)n2C2CC2)cc1 (stereo not given)	12.8
C[C@@H]1CCCCO[C@@H](CN(C)S(=O)(=O)c2ccccc2)[C@@H](C)CN([C@H](C)CO)C(=O)c2cc(NS(=O)(=O)c3ccccc3)ccc2O1	57.3
O=C(CCNc1ccc(Cl)c(C(F)(F)F)c1)c1ccccc1	7.7
CCc1ccc2c(c1)=C(c1sc(N)nc1O)C(=O)N=2	1.6
Cn1ccnc1Sc1cnc(SCc2ccc(Cl)cc2)nc1-c1ccccc1	7.4
C[C@@H]1CN([C@@H](C)CO)C(=O)c2cccc(NC(=O)CCCCCC(=O)Nc3ccccc3N)c2O[C@@H]1CN(C)C(=O)Nc1ccccc1	1.6
COc1ccc(S(=O)(=O)N2CCOCC2)cc1C(=O)Nc1ccc(S(=O)(=O)C(F)F)cc1	10.8
